Screening results (PubChem)
Rows were chosen to be rich in hits. Some 10% of all compounds tested hit in one or more screens of this group.
CtBP-E1A blk – CtBP/E1A binding inhibition; 340,000 compounds, 0.49% hits; activity change, % (no concentration beside the values); AlphaScreen GST-E1A/His-CtBP binding, 1536-well; stronger effect = lower value; in the data active means activity change below about -65%; inconclusive means mostly about -30% to -63%
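Protein mix (5X: 125 nM each GST-E1A, His-CtBP) was incubated with pinned compound 2 h at 37 deg C in dark, in 50 mM Tris pH 8.0 buffer with 300 mM NaCl. Glutathione donor and nickel acceptor beads followed; AlphaScreen signal read after 1 h.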
Six1-Eya2 blk – inhibitors of human Six1/Eya2 interaction. AlphaScreen GST-Six1/His-Eya2 binding, biochemical; stronger effect = lower value. AID 651725. activity change, % (no concentration beside the values). Q15475+O00167. 360,000 compounds, 0.56% hits; in the data active means activity change below about -65%; inconclusive means mostly about -30% to -63%
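Compounds are tested against tagged Six1 and Eya2 proteins bridged by glutathione donor and nickel acceptor beads; after a one-hour incubation at 37 °C without light, AlphaScreen emission is recorded.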
G9a block – inhibitors of human histone lysine methyltransferase G9a | AID 504332 | Potency, µM (doses to about 102 µM), usual class: inhibitors | G9a H3K9 monomethylation, AlphaScreen, 2 h | Q96KQ7 | 350,000 compounds, 8.8% hits; further: nearly all actives have a fitted effect of over 75% in size
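Enzyme 20 nM + cpd, 15 min RT; add b-H3K9 pep 500 nM / SAM 20 uM; 2 h RT; anti-H3K9me1 Ab 0.5 ug/mL + SA donor / anti-rabbit acceptor beads 20 ug/mL each, 10 min; AlphaScreen read.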
BAZ2B block – inhibitors of human BAZ2B bromodomain; Q9UIF8; AlphaScreen BAZ2B-H3K14Ac peptide displacement; Potency, µM (series often up to 114 µM), most hits filed as inhibitors; 360,000 compounds, 4.4% hits; AID 504333; further: nearly all actives have a fitted effect of over 60% in size
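BAZ2B (50 nM) with biotin-H3(5-23)K14Ac peptide (50 nM) in PBS pH 7.4, 0.01% Tween-20, preformed 30 min, then compound 30 min at room temperature; top concentration 110uM. AlphaScreen streptavidin donor/nickel chelate acceptor beads (10 ug/mL final), 20 min dark, signal read.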
HP1b chromo inh – blocks HP1-beta chromodomain binding to methylated histone tails | P83916 | AlphaScreen HP1-beta / biotin-H3K9me3 peptide binding | Potency, µM (titrated, usually from 114 µM), hits mostly inhibitors | 390,000 compounds, 0.56% hits; further: nearly all actives have a fitted effect of over 70% in size
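HP1-beta protein (50 nM final) preincubated 30 min at room temperature with biotinylated H3(1-18)K9me3 peptide (50 nM) in PBS pH 7.4, 0.01% Tween-20, then compound added for 30 min. AlphaScreen streptavidin donor/nickel chelate acceptor beads (10 ug/mL final), 30 min dark, luminescence read.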
JMJD2A Tudor – inhibitors of human JMJD2A Tudor domain | O75164 | 390,000 compounds, 4.4% hits | Potency, µM (doses to about 114 µM), actives largely listed as inhibitors | AlphaScreen JMJD2A-Tudor / H3K4me3 peptide binding; further: nearly all actives have a fitted effect of over 50% in size
A number is an active result; – = inactive; ? = inconclusive; · = no result given; [ ] = another dose, or the depositor's remark. Unless noted, the call rests on the fitted dose curve; in most records, active means well fitted inhibition curve with a large enough effect; inconclusive means small, poorly fitted or top-dose-only effect; inactive means no such curve, though single readings can be large or run the other way.

SMILES	CtBP-E1A blk	Six1-Eya2 blk	G9a block	BAZ2B block	HP1b chromo inh	JMJD2A Tudor
Cc1ccc(F)c(S(=O)(=O)NC(=O)C2(C)CCN2C(=O)CC(c2ccccc2)c2ccccc2)c1 (stereo unspecified)	–	–	·	·	·	·
COc1cccc(OCCNCc2ccccc2)c1	–	–	7.9µM	?	–	6.3µM
CCCCCC/C=C1\CC(C(=O)OCC)Oc2ccccc21 (stereo unspecified) (tested in a mixture with another compound)	·	·	–	·	·	·
CN1C(=S)SC(N(O)C(=O)Nc2cccc3ccccc23)C1(C)C (stereo unspecified)	–	–	44.7µM	–	–	–
O=C(O)CCCNc1cc(N2CCN(C(=O)c3ccco3)CC2)c2noc3c2c1C(=O)c1ccccc1-3	?	?	10µM	18µM	35µM	35µM
CC(C)CNCC(=O)N1c2ccccc2Sc2ccccc21	–	–	35.5µM	?	?	11.2µM
COc1cccc(N2CC(C(=O)Nc3nnc(SCc4ccccn4)s3)CC2=O)c1 (stereo unspecified)	–	–	7.94µM	?	–	–
CC1CC(C)(C)CC2(C1)NC(=O)N(CC(=O)N1CCN(S(=O)(=O)c3ccc(F)c(F)c3F)CC1)C2=O (stereo unspecified)	–	–	·	·	–	20µM
Cc1ccc(-c2csc3nc4c5ccccc5c(NCCCN5CCOCC5)nn4c(=O)c23)cc1	·	·	·	–	·	·
CC1=C(C(=O)Nc2ccccc2)C(c2ccncc2)n2nc(SCc3ccccc3Cl)nc2N1 (stereo unspecified)	·	·	–	–	–	–
O=C(Nc1ccc(N2CCCCC2)cc1)c1ccc([N+](=O)[O-])o1	–	–	40µM	28µM	?	11µM
CCOC(=O)C1=C(C)N=c2s/c(=C/c3ccc(OCC(=O)O)cc3)c(=O)n2C1c1ccc(OC)cc1OC (stereo unspecified)	·	–	50µM	35µM	–	50µM
Cc1nc(SCc2ccc([N+](=O)[O-])cc2)n[nH]1	–	–	–[0.501 µM]	–	–	–
COc1ccc(CNc2ncnc3cc(OC)c(OC)cc23)cc1OC	–	–	44.7µM	–	–	–
O=C(Cc1ccccc1Cl)Nc1cc(S(=O)(=O)N2CCOCC2)ccc1N1CCOCC1	–	–	3.5µM	–	–	–
Cc1ccc2c(c1)N(C(=O)Nc1cccc3c1CCCC3)CC(C)O2 (stereo unspecified)	·	·	–	–	–	–
Cc1cc(=O)[nH]c2nnc(SCC(N)=O)n12	·	·	–	–	–	–
COCCCNC(=O)/C(C#N)=C/c1c(N2CCN(c3ccccc3)CC2)nc2ccccn2c1=O	–	–	–	–	–	–
Cc1cccc(S(=O)(=O)NNC(=O)c2sc(C)nc2C)c1	–	–	?	–	–	10µM
O=c1cc(CSc2nc(NCc3ccc(Cl)cc3)c3ccccc3n2)nc2ccc(Cl)cn12	–	–	·	·	–	–
CCCn1cnnc1CNC(=O)[C@H]1O[C@@H](n2ccc(=O)[nH]c2=O)[C@H](O)[C@@H]1O	–	–	·	·	·	·
O=C(/C=C/c1ccccc1)NCc1ccc2c(c1)OCO2	–	–	–	–	–	–
CCS(=O)(=O)n1nc(-c2ccco2)nc1SC	–	–	?	–	?	28µM
O=[N+]([O-])c1ccccc1CN1CCN(Cc2ccccn2)CC1	–	–	4µM	50µM	–	0.79µM
CC(=O)[C@@H]1[C@@H](C(=O)c2ccc(F)cc2)[C@]2(C(=O)Nc3ccccc32)[C@H]2C=Cc3cc(F)ccc3N12	–	–	?	–	?	?
SMILES	CtBP-E1A blk	Six1-Eya2 blk	G9a block	BAZ2B block	HP1b chromo inh	JMJD2A Tudor
N#Cc1c(-c2ccco2)cc(C2CC2)nc1N	–	–	14µM	–	–	–
O=C(CSc1nnc(SCc2cccc3ccccc23)s1)c1ccc2c(c1)OCO2	–	–	?	–	–	–
CCn1c(C)c(CS(=O)(=O)c2ccccc2)[nH]c1=O	–	–	1µM	–	10µM	22.4µM
COc1ccc2cc(C(=O)N(C)CC(=O)Nc3ccccc3Br)ccc2c1	–	–	8.9µM	–	–	–
CC1CCCN(CCCOc2ccc(Br)cc2Cl)C1 (stereo unspecified)	–	–	20µM	?	?	1.12µM
Oc1ccccc1CNc1cccc2cccnc12	?	?	?	–	–	?
O=C(Cn1cc(C(=O)C2CCCCC2)c2ccccc21)NCC1CCCO1 (stereo unspecified)	–	–	?	?	–	–
CCCc1cc(=O)n2[nH]c(-c3cc(OC)c(OC)c(OC)c3)nc2n1	–	–	45µM	–	–	–
CC1CCc2c(sc(Nc3nc4c(F)cccc4s3)c2C(N)=O)C1 (stereo unspecified)	–	–	10µM	–	–	?
O=C1CCC2(CC1)NC(=O)N(c1ccccc1)N2	·	–	7.08µM	–	–	–[11.4 µM]
O=C(Nc1ccc(N2CCN(C(=O)c3ccc(Cl)cc3)CC2)cc1)c1ccc2c(c1)OCCO2	–	–	79µM	–	–	–
COc1ccc(C(=O)Oc2c(OC)cc(C(=S)N3CCOCC3)cc2OC)cc1	–	–	44.7µM	–	–	–
CCCN(CCC)C(=O)Cn1nnc2sc(-c3ccccc3)cc2c1=O	·	·	13µM	?	–	–
COc1ccc(NC(=O)CC2Nc3ccccc3NC2=O)cc1 (stereo unspecified)	·	·	–	–	–	–
COc1ccccc1CNC(=O)N1CCN(S(=O)(=O)c2ccc(C)cc2)CC1	–	–	–	–	–	–
Cc1ccc(Cl)cc1NC(=O)c1ccc2nc(CCc3ccccc3)oc2c1	·	·	–	–	–	–
O=C(NCCCO)Nc1ccc2nc(-c3ccco3)c(-c3ccco3)nc2c1	·	·	1.8µM	3.5µM	·	·
CCNC(=O)COc1ccc(Br)cc1Cl	–	–	–[12.7 µM]	–	–	–
NC(=O)c1cccc2ccccc12	–	–	·	–	–	–
COc1ccc(-c2cnn3c4c(c(C)nc23)CCN4C2CCCC2)cc1OC	–	–	?	–	–	–
CCCCCc1cc(=O)oc2c(C(CCN3CCCC(C)C3)c3cc(OC)c(OC)c(OC)c3)c(OC)cc(OC)c12 (stereo unspecified)	–	–	?	–	–	?
CCOc1ccc(C(=O)N/N=C(/C)C2C(=O)c3ccccc3C2=O)cc1	–	–	–	–	–	35.5µM
COc1ccc(CN2CCNC(=O)C2CC(=O)NC2CCC2)c(OC)c1 (stereo unspecified)	–	–	–	–	–	–
CSc1ccc(COC(=O)c2cc([N+](=O)[O-])ccc2N2CCOCC2)cc1	–	–	44.7µM	–	?	?
CC1CC(C)(C)NC(=S)S1 (stereo unspecified)	–	–	8.91µM	–	–	–
Cn1c2nc(=O)[nH]c(=O)c-2cc2ccccc21	–	–	·	·	–	–
CCOc1ccccc1CNC(=O)CSc1n[nH]c(-c2ccccc2)n1	·	·	–	–	–	–
Cc1ccc(N(CC(=O)N2CCN(c3cc(C)ccc3C)CC2)S(=O)(=O)c2c(C)nn(C)c2C)cc1	·	·	?	·	–	?
COc1ccccc1Nc1nnc(SCC(=O)Nc2nc(-c3ccc(F)cc3)cs2)s1	·	–	·	–	–	–
CCCn1c(SCc2nc(-c3ccccc3OCC)no2)nnc1-c1ccc(Cl)cc1	·	·	–	–	–	–
